# “And” between values parts separate entries of the source, which are not always exact repeats. Equal entries are not always repeated. Records with an inconclusive call do not appear. More than one record can exist for a structure, and the calls need not agree. The source made the active and inactive calls. The calls were made as follows, unless noted: active = hit-call score of the fitted dose curve at least 0.9, where 1 is the maximum; inactive = score below 0.9.
# Tests used:
# [1] = CCTE_Shafer_MEA_dev_firing_rate_mean: CCTE's Neural Network Formation Assay for Mean Firing Rate, Shafer Lab (AID 2284031);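 as to AC50: curve fitted for loss of firing so AC50 reflects decreased mean firing rate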
# Outline: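 Primary rat cortical neurons on 48-well MEA plates, exposed from plating day 0 with dosing renewed on DIV 5 and 9. Mean well firing rate over active electrodes, recorded days 5, 7, 9, 12, summarised as trapezoidal AUC.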
# [2] = CCTE_Shafer_MEA_dev_per_burst_spike_percent: CCTE's Neural Network Formation Assay for Percent of Spikes in a Burst, Shafer Lab (AID 2284032);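 as to AC50: fitted as a decrease in burst spike percentage below DMSO baseline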
# Outline: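 Rat primary cortical neurons on 16-electrode MEA wells, dosed from plating day 0 for 12 days with renewal on DIV 5 and 9; spikes-in-bursts percentage averaged over bursting electrodes, collapsed as AUC across days 5, 7, 9, 12; loss direction versus DMSO.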
# [3] = CCTE_Shafer_MEA_dev_active_electrodes_number: CCTE's Neural Network Formation Assay for Number of Active Electrodes, Shafer Lab (AID 2284040; active = hit-call score of the fitted dose curve at least 0.9, where 1 is the maximum;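 as to AC50: potency for loss of active electrodes versus DMSO so lower counts are hits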)
# Outline: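 Primary rat cortical neurons on 16-electrode MEA wells, exposed from day 0 through day 12 with compound renewed at DIV 5 and 9 feeds. Active electrodes (mean firing ≥5 spikes/min) counted at DIV 5, 7, 9, 12; trapezoidal AUC across days, loss-of-signal versus DMSO.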
# [4] = CCTE_Shafer_MEA_dev_burst_rate: CCTE's Neural Network Formation Assay for Burst Rate, Shafer Lab (AID 2284042);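 as to AC50: potency for loss of burst rate below DMSO control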
# Outline: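 Cells plated, treated day 0; recorded DIV 5, 7, 9, 12; fed and re-treated DIV 5, 9. Endpoint: bursts per recording time, active-electrode well mean, trapezoidal AUC, fitted in decreasing direction against DMSO baseline.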
# [5] = CCTE_Shafer_MEA_dev_bursting_electrodes_number: CCTE's Neural Network Formation Assay for Number of Bursting Electrodes, Shafer Lab (AID 2284043; active = hit-call score of the fitted dose curve at least 0.9, where 1 is the maximum;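 as to AC50: potency is for loss of bursting electrodes relative to DMSO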)
# Outline: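 Primary rat cortical neurons plated on 16-electrode MEA wells, exposed from day 0 with compound renewed at DIV 5 and 9. Electrodes bursting ≥1 burst per 2 min counted on days 5, 7, 9 and 12; trapezoidal AUC across days, fitted for loss versus DMSO.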
# [6] = CCTE_Shafer_MEA_dev_per_burst_interspike_interval: CCTE's Neural Network Formation Assay for Burst Interspike Interval, Shafer Lab (AID 2284044);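 also: mean spike spacing inside bursts as AUC over recordings on days 5 7 9 12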;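 as to AC50: potency for a decrease of within-burst interspike interval below DMSO level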
# Outline: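 Neurons from rat cortex plated onto PEI-coated MEA wells with laminin […] at 1.5 x 10^5 cells/well, then treated from day 0. Media and compound fully replaced on DIV 5 and 9. Extracellular spontaneous firing recorded four times; interspike interval per burst summarised as AUC.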
# [7] = CCTE_Shafer_MEA_dev_burst_duration_mean: CCTE's Neural Network Formation Assay for Mean Burst Duration, Shafer Lab (AID 2284045);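 as to AC50: curve fitted for loss meaning shorter burst duration than DMSO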
# Outline: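 Primary rat cortical neurons on 48-well 16-electrode MEA plates, exposed from day 0 with renewal at DIV 5 and 9; spontaneous activity recorded on days 5, 7, 9, 12. Well-mean burst duration across bursting electrodes, collapsed as trapezoidal AUC; DMSO baseline.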
# [8] = CCTE_Shafer_MEA_dev_interburst_interval_mean: CCTE's Neural Network Formation Assay for Mean Interburst Interval, Shafer Lab (AID 2284046);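 also: well-mean interburst interval of bursting electrodes as AUC over four recording days; curve fitted for decrease in interburst interval relative to DMSO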
# Outline: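 Developing rat cortical networks on 48-well MEAs receive compound from the day of plating. Burst intervals from each active electrode are averaged per well, and AUC over the recording days is fitted in the negative direction against DMSO.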
# [9] = target: Estrogen receptor (Homo sapiens) (UniProt P03372); experiment: CCTE_Deisenroth_AIME_384WELL_LUC_Active: CCTE's 384-well Estrogen Receptor Transactivation Assay with AIME metabolic competence (ERTA luciferase; metabolism positive), Deisenroth Lab (AID 2284030; active = hit-call score of the fitted dose curve at least 0.9, where 1 is the maximum)
# Sequence of Estrogen receptor (Homo sapiens) (P03372 whole entry, looked up): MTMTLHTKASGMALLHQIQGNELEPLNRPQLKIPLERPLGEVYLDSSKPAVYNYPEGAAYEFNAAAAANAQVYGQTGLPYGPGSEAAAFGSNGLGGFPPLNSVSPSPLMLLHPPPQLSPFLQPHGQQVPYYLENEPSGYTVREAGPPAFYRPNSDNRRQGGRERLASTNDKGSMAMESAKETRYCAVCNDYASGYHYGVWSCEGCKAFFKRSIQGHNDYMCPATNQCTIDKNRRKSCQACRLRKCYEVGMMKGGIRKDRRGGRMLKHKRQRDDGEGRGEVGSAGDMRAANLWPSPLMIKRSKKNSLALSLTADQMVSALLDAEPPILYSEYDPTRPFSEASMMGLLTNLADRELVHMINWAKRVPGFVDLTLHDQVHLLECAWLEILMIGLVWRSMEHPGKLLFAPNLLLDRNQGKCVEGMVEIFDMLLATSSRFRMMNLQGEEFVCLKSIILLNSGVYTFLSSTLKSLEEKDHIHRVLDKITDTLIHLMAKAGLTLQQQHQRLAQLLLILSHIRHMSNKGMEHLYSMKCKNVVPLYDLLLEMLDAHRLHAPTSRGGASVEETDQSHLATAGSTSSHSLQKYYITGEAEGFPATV
# Outline: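 AIME metabolism-positive mode: chemicals 0.002 - 200 uM, 2 h with alginate-bound PB/BNF-induced rat S9 → medium to VM7Luc4E2 ERTA, 24 h → luciferase. Positive fit vs 17beta-estradiol; n=4 typical.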
# [10] = CCTE_Deisenroth_AIME_384WELL_CTox_Active: Cytotoxicity Assessment (CTOX) in CCTE's 384-well Estrogen Receptor Transactivation Assay with AIME metabolic competence (metabolism positive), Deisenroth Lab (AID 2284037; active = hit-call score of the fitted dose curve at least 0.9, where 1 is the maximum;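 also: chemicals first conditioned 2 h by alginate-bound induced rat liver S9 before cells; activity means signal loss indicating cell death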)
# Outline: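 Chemicals pre-incubated 2 hours with alginate-immobilised phenobarbital/beta-naphthoflavone-induced male Sprague Dawley rat liver S9, then conditioned medium applied 24 hour to VM7Luc4E2 cells. Viability by fluorogenic protease substrate; 10-point series 0.002 - 200 uM.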
# [11] = target: Estrogen receptor (Homo sapiens) (UniProt P03372); experiment: CCTE_Deisenroth_AIME_384WELL_LUC_Inactive: CCTE's 384-well Estrogen Receptor Transactivation Assay without AIME metabolic competence (ERTA luciferase; metabolism negative), Deisenroth Lab (AID 2284038; active = hit-call score of the fitted dose curve at least 0.9, where 1 is the maximum;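 also: VM7Luc4E2 breast cells given medium preincubated 2 h with S9-free microspheres; hits raise estrogen receptor luciferase signal so potencies reflect agonists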)
# Outline: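 Metabolism-negative mode: chemicals (10-point, 0.002–200 uM) held 2 h with alginate-water microspheres, then conditioned medium applied to VM7Luc4E2 cells for 24 h. Luciferase induction referenced to 17beta-estradiol.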
# [12] = target: Estrogen receptor (Homo sapiens) (UniProt P03372); experiment: CCTE_Deisenroth_AIME_384WELL_LUC_Shift: CCTE's 384-well Estrogen Receptor Transactivation Assay with AIME metabolic competence data shift (ERTA luciferase; difference in metabolism positive and negative), Deisenroth Lab (AID 2284041);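 also: shift is response with S9 minus without S9 so positive means metabolism raised ER signal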
# Outline: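 Chemicals (0.002–200 uM, 10 points) pre-incubated 2 h with alginate-encapsulated induced male Sprague Dawley rat liver S9 or S9-free, then medium applied 24 h to VM7Luc4E2 cells; luciferase. Endpoint is per-concentration difference, S9-positive minus negative.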
# [13] = CCTE_Deisenroth_AIME_384WELL_CTox_Inactive: Cytotoxicity Assessment (CTOX) in CCTE's 384-well Estrogen Receptor Transactivation Assay without AIME metabolic competence (metabolism negative), Deisenroth Lab (AID 2284039; active = hit-call score of the fitted dose curve at least 0.9, where 1 is the maximum;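 also: cell viability via live-cell protease substrate cleaved to fluorescent probe; cells exposed 24 h to medium preincubated 2 h with alginate-water beads without S9; loss of fluorescence signal means loss of viability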)
# Outline: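 Metabolism-negative arm: chemicals (10-point, 0.002 - 200 uM) preincubated 2 h with alginate-water lids, medium moved onto VM7Luc4E2 cells for 24 h. Fluorescent live-cell protease readout; bidirectional curve fit.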
# [14] = CCTE_Shafer_MEA_acute_burst_percentage_std: CCTE's Neural Acute Assay for Standard Deviation of Burst Percentage, Shafer Lab (AID 2284018);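 also: fitted in the negative direction so actives lower burst percentage SD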
# Outline: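 Rat primary cortical neurons on 48-well MEAs, DIV 13 or 15, 37 C. 40-min baseline then 40-min recording with compound (0.03-40 uM); well-level SD of per-electrode burst spike percentage, expressed as percent change from baseline.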
# [15] = CCTE_Shafer_MEA_acute_per_network_burst_spike_number_mean: CCTE's Neural Acute Assay for Average Number of Spikes in a Network Burst, Shafer Lab (AID 2284019)
# Outline: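 Rat primary cortical neurons on 48-well MEA at DIV 13 or 15, 37 C; compounds 0.03-40 uM, at least three wells each. 40-min baseline then 40-min exposure recording; percent change in mean spikes per network burst.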
# [16] = CCTE_Shafer_MEA_acute_per_network_burst_spike_number_std: CCTE's Neural Acute Assay for Standard Deviation of Number of Spikes in a Network Burst, Shafer Lab (AID 2284020);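 also: fitted for decrease in spike-number SD versus DMSO so actives lower it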
# Outline: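 Rat primary cortical neurons on 48-well MEA (16 electrodes/well), treated DIV 13 or 15 at 0.03-40 uM, ≥3 wells per compound. 40 min recordings at 37 C before and after dosing; value is percent change in network-burst spike-number SD, negative direction vs DMSO.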
# [17] = CCTE_Shafer_MEA_acute_per_network_burst_electrodes_number_mean: CCTE's Neural Acute Assay for Mean Number of Electrodes in a Network Burst, Shafer Lab (AID 2284021);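 also: curves fitted for decreases only so hits reduce electrodes per burst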
# Outline: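 Primary rat cortical networks, mwMEA, 37 C. 20 min stabilization, 40 min baseline, compound 0.03-40 uM, 40 min re-record. Wells need >=10 active electrodes; percent change per well, negative fitting direction.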
# [18] = CCTE_Shafer_MEA_acute_network_burst_percentage: CCTE's Neural Acute Assay for Percentage of Network Bursts, Shafer Lab (AID 2284022);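 also: curves fitted for loss so actives lower network burst percentage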
# Outline: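 Readout is the fraction of spikes falling in network bursts, expressed as per-well percent change from a 40-min pre-exposure baseline. Primary rat cortical neurons on MEA were exposed to 0.03-40 uM compound on DIV 13 or 15 and recorded for 40 min at 37 C.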
# [19] = CCTE_Shafer_MEA_acute_cross_correlation_HWHM: CCTE's Neural Acute Assay for Cross Correlation at Half Width at Half Maximum, Shafer Lab (AID 2284026);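 also: percent change per well from pre-dose baseline in spike cross-correlogram half width; hits are a decrease in cross-correlogram half width relative to DMSO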;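 as to outcome: spontaneous network firing of rat primary cortical neurons on multiwell microelectrode arrays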
# Outline: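 Rat cortical neuron cultures on microelectrode arrays were equilibrated 20 min at 37 C, recorded 40 min at baseline, then 40 min after compound addition (0.03-40 uM, ≥3 wells). Spikes were detected at 8x rms noise after 300-5000 Hz band-pass filtering.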
# [20] = CCTE_Shafer_MEA_acute_cross_correlation_area: CCTE's Neural Acute Assay for Area of Cross Correlation, Shafer Lab (AID 2284024);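 also: area under pooled inter-electrode spike cross-correlation near zero lag as percent change from own baseline; curves fitted for loss of cross-correlation area so actives lower synchrony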
# Outline: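 Plates equilibrated 20 min at 37 C, then 40 min baseline was recorded, compound was added (0.03-40 uM), and a further 40 min was recorded. Wells needed ≥10 active electrodes (≥5 spikes/min) on exposure day.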
smiles,measurement,setting,value
CCCSP(=O)(OCC)SCCC,outcome,[1],inactive
same,AC50,[2],50 µM (active) and 50.5 µM (active)
same,AC50,[3],27.9 µM (active) and 50.5 µM (active)
same,outcome,[4],inactive
same,AC50,[5],24.9 µM (active) and 22.7 µM (active)
same,outcome,[6],inactive
same,outcome,[7],inactive
same,outcome,[8],inactive
CCCCOC(=O)[C@@H](C)Oc1ccc(Oc2ccc(C#N)cc2F)cc1,outcome,[9],inactive
same,outcome,[10],inactive
same,outcome,[11],inactive
same,outcome,[12],inactive
CCOP(=O)(SC(C)CC)N1CCSC1=O (configuration not stated),outcome,[1],inactive
same,outcome,[2],inactive
same,outcome,[10],inactive
same,outcome,[13],inactive
same,outcome,[3],inactive
same,outcome,[4],inactive
same,outcome,[6],inactive
same,outcome,[7],inactive
same,outcome,[8],inactive
CCOP(=S)(OCC)OC(Cl)C(Cl)(Cl)Cl (configuration not stated),AC50,[1],23.4 µM (active)
same,AC50,[2],50 µM (active) and 19 µM (active)
same,AC50,[3],50 µM (active) and 22.9 µM (active)
same,AC50,[4],77.2 µM (active) and 23.6 µM (active)
same,AC50,[5],31.8 µM (active) and 23.2 µM (active)
same,AC50,[6],23.4 µM (active)
same,outcome,[6],inactive
same,AC50,[7],23.4 µM (active)
same,outcome,[7],inactive
same,AC50,[8],50 µM (active) and 13.7 µM (active)
CCC(=O)Nc1ccc(Cl)c(Cl)c1,AC50,[10],19.8 µM (active)
same,outcome,[13],inactive
CNC(=O)ON=C(SC)C(=O)N(C)C,outcome,[14],inactive
same,outcome,[15],inactive
same,outcome,[16],inactive
same,outcome,[17],inactive
same,outcome,[18],inactive
same,outcome,[19],inactive
CCC(=NOC/C=C/Cl)C1=C(O)CC(C2CCOCC2)CC1=O (configuration not stated),outcome,[10],inactive
same,outcome,[13],inactive
CCC(CC)Nc1c([N+](=O)[O-])cc(C)c(C)c1[N+](=O)[O-],outcome,[13],inactive
CC(Oc1cccc(Cl)c1)C(=O)O (configuration not stated),outcome,[1],inactive
same,outcome,[2],inactive
same,outcome,[3],inactive
same,outcome,[4],inactive
same,outcome,[5],inactive
same,outcome,[6],inactive
same,outcome,[7],inactive
same,outcome,[8],inactive
COc1ccc(C(=CC(=O)N2CCOCC2)c2ccc(Cl)cc2)cc1OC,outcome,[10],inactive
same,outcome,[13],inactive
CCOP(=O)(NC(C)C)Oc1ccc(SC)c(C)c1 (configuration not stated),outcome,[14],inactive
same,outcome,[15],inactive
same,outcome,[16],inactive
same,outcome,[17],inactive
same,outcome,[18],inactive
same,outcome,[20],inactive
same,AC50,[1],22 µM (active)
same,outcome,[1],inactive
same,AC50,[2],40.7 µM (active)
same,outcome,[2],inactive
same,outcome,[13],inactive
same,AC50,[3],33.4 µM (active)
same,outcome,[3],inactive
same,AC50,[4],40.1 µM (active)
same,outcome,[4],inactive
same,AC50,[5],32.3 µM (active)
same,outcome,[5],inactive
same,outcome,[6],inactive
same,AC50,[7],17.3 µM (active)
same,outcome,[7],inactive
same,AC50,[8],31.5 µM (active)
same,outcome,[8],inactive
CCOP(=S)(OCC)Oc1ccc([N+](=O)[O-])cc1,outcome,[1],inactive
same,outcome,[2],inactive
same,outcome,[3],inactive
same,outcome,[4],inactive
same,outcome,[5],inactive
same,outcome,[6],inactive
same,outcome,[7],inactive
same,outcome,[8],inactive
COP(=O)(OC)OC(Br)C(Cl)(Cl)Br (configuration not stated),AC50,[1],7.31 µM (active) and 13 µM (active)
same,AC50,[2],7.85 µM (active) and 19.1 µM (active)
same,AC50,[3],7.62 µM (active) and 14.8 µM (active)
same,AC50,[4],7.93 µM (active) and 13.3 µM (active)
same,AC50,[5],6.36 µM (active) and 12.9 µM (active)
same,AC50,[6],9.62 µM (active) and 16 µM (active)
same,AC50,[7],12.8 µM (active)
same,outcome,[7],inactive
same,AC50,[8],8.78 µM (active) and 10.1 µM (active)
COP(=O)(OC)SCn1c(=O)oc2cc(Cl)cnc21,outcome,[9],inactive
same,outcome,[10],inactive
same,AC50,[13],100 µM (active)
same,AC50,[12],71.1 µM (active)
CON=C(C(=O)OC)c1ccccc1CON=C(C)c1cccc(C(F)(F)F)c1,outcome,[14],inactive
same,outcome,[15],inactive
same,AC50,[16],0.59 µM (active)
same,AC50,[17],13.5 µM (active)
same,AC50,[20],0.162 µM (active)
same,AC50,[19],0.278 µM (active)
same,AC50,[1],639 nM (active) and 964 nM (active)
same,AC50,[2],1.11 µM (active) and 1.32 µM (active)
same,AC50,[10],19.8 µM (active)
same,outcome,[13],inactive
same,AC50,[3],775 nM (active) and 838 nM (active)
same,AC50,[4],655 nM (active) and 1.28 µM (active)
same,AC50,[5],728 nM (active) and 758 nM (active)
same,AC50,[6],1.53 µM (active) and 2.32 µM (active)
same,AC50,[7],674 nM (active) and 995 nM (active)
same,AC50,[8],1.32 µM (active) and 798 nM (active)
C#CC(C)(C)NC(=O)c1cc(Cl)cc(Cl)c1,outcome,[10],inactive
same,outcome,[13],inactive
CC(COc1ccc(Oc2ccccc2)cc1)Oc1ccccn1 (configuration not stated),AC50,[14],20 µM (active)
same,outcome,[15],inactive
same,AC50,[16],10.1 µM (active)
same,AC50,[17],20 µM (active)
same,AC50,[18],32.7 µM (active)
same,outcome,[20],inactive
same,AC50,[19],8.8 µM (active)
same,outcome,[10],inactive
same,outcome,[13],inactive
